Source: PubChem (National Center for Advancing Translational Sciences (NCATS))
An excerpt weighted towards active compounds, which were near 10% of everything screened.
NIH3T3 tox: Cytotoxic Profiling in NIH 3T3 Cell Line of Diverse Libraries Using Quantitative High-Throughput Screening | NIH 3T3 viability, CellTiter-Glo ATP luminescence, 48-72 h | Potency, µM (highest dose often 96.7 µM), actives largely listed as inhibitors | 4.3% of 94,000 active; further: nearly all actives have a fitted effect of over 55% in size
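Cytotoxicity is measured as loss of cellular ATP: NIH 3T3 cells (400/well) are exposed to compound for 48 or 72 hr at 37 °C, then CellTiter-Glo luminescence is imaged after 10 min at room temperature.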
Luciferase inh: Firefly luciferase inhibition profiling of diverse chemical library using quantitative high-throughput screening; AID 1347043, 2019; 2.5% of 76,000 active; Luciferin 4-monooxygenase (Photinus pyralis), P08659; purified P. pyralis luciferase, luminescence, biochemical; Potency, µM (doses to about 115 µM), hits mostly inhibitors; further: nearly all actives have a fitted effect of over 65% in size
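FLuc 10nM, D-luciferin 10uM, ATP 10uM, Mg acetate 10mM, Tris acetate pH 7.5, Tween/BSA; cpd qHTS; enzyme added last; CCD luminescence.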
HEK293 tox: Cytotoxic Profiling in HEK 293 Cell Line of Diverse Libraries Using Quantitative High-Throughput Screening; HEK 293 viability, ATP luminescence (CellTiter-Glo), 48-72 h; Potency, µM (top dose mostly 115 µM), usual class: inhibitors; 6.6% of 94,000 active; AID 1345083, 2018; further: nearly all actives have a fitted effect of over 60% in size
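250 HEK 293 cells/well; compound by pintool; incubated 48 or 72 hr at 37 degree Celsius; CellTiter-Glo added, 10 min RT, luminescence imaged.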
hNpr1 antagonist: Natriuretic polypeptide receptor (hNpr1) antagonism - Primary qHTS; 1.6% of 76,000 active; Atrial natriuretic peptide receptor 1 (Homo sapiens), P16066; HEK293 hNpr1 GloSensor cGMP, ANP-stimulated luminescence; Potency, µM (series often up to 46.3 µM), hits mostly inhibitors; calls by dose curve; further: nearly all actives have a fitted effect of over 60% in size
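Compound pre-incubated 30 min at room temperature on GloSensor-loaded HEK293 cells stably carrying hNpr1 and the pGS-40F cGMP biosensor. Stimulation uses hNppA at 0.1 nM final; luminescence is taken at baseline and 20 min post-agonist.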
GPT2 inhibitor: Primary qHTS assay for inhibitors of Glutamate pyruvate transaminase 2 (GPT2); Alanine aminotransferase 2 (Homo sapiens), Q8TD30; Recombinant GPT2, coupled pyruvate oxidase/HRP Amplex Red fluorescence; Potency, µM (doses to about 57.7 µM), actives largely listed as inhibitors; 0.25% of 100,000 active; further: nearly all actives have a fitted effect of over 60% in size
Target sequence (Q8TD30 whole entry, looked up): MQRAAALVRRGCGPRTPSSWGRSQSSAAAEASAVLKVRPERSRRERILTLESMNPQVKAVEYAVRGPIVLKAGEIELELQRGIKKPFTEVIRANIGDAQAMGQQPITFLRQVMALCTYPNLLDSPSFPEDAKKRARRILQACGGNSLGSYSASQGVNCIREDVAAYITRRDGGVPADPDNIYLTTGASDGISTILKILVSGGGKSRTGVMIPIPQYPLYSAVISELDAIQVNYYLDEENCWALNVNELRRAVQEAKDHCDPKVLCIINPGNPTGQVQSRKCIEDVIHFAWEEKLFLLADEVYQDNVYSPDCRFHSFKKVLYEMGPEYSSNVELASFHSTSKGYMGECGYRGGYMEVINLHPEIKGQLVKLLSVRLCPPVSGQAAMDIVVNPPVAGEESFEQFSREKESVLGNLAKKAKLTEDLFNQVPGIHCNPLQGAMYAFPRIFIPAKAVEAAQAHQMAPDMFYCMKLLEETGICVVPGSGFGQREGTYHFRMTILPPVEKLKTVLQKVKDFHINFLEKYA
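Recombinant GPT2 (10ng/uL) with 250uM a-KG and 2mM L-alanine, 30 min at room temperature, in HEPES pH 7.5 buffer. Pyruvate detected by pyruvate oxidase/HRP/Amplex Red fluorescence after 30 min in the dark; AOA (50uM) as positive control.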
Numbers stand for hits; – = inactive; ? = inconclusive; · = not tested or not shown. Unless noted, the call rests on the fitted dose curve; in most records, active means well fitted curve in the direction sought with a large enough effect; inconclusive means small, poorly fitted or top-dose-only effect, or another doubt; inactive means no such curve, though single readings can be large; an effect the other way counts as inactive or inconclusive.

SMILES | NIH3T3 tox | Luciferase inh | HEK293 tox | hNpr1 antagonist | GPT2 inhibitor
O=S(=O)(NC[C@H]1Cn2c(-c3ccc(F)cc3)cnc2CO1)c1ccc(Cl)cc1 | ? | – | 100µM | ? | –
CC1(c2ccccc2)N(Cc2ccccc2)C(=O)OC12CCN(C(=O)c1cccc(Cl)c1)CC2 (stereo not drawn) | ? | – | – | – | –
OC(c1cccc(C(F)(F)F)c1)c1nc(Nc2ccc(F)cc2F)n[nH]1 (stereo not drawn) | 71µM | – | 79µM | – | –
O=C(c1ccccn1)N1CC(Oc2ccc3c(c2)OCO3)C1 | – | · | ? | · | –
COc1ccc(CNC(=O)N2CCC(c3noc(-c4ccccc4)n3)C2)cc1 (stereo not drawn) | ? | – | 44.7µM | ? | –
Cc1nnc(-c2cc(-c3ccccc3Oc3ccccc3)ccn2)n1C | ? | – | 89µM | – | –
CN1CCN(Cc2cnn(-c3cccc(Cl)c3)c2)CC1CCO (stereo not drawn) | ? | – | – | – | –
Cc1coc2c1C(=O)C(=O)c1c-2ccc2c1CCCC2(C)C | · | · | · | · | 14µM
CNC(=O)c1cccc(-c2cnc3[nH]cc(CC(=O)NCC(C)C)c3c2)c1 | 35µM | – | ? | – | –
Cc1ccc(-c2c(C(=O)Nc3ccc(F)cc3)nc3sccn23)cc1 | ? | · | ? | · | –
Cc1c(-c2ccccc2)[nH]c2c(CNC(=O)Cn3ccc(=O)[nH]c3=O)cc(Cl)cc12 | ? | ? | ? | – | –
Cc1cc(N2CCN(Cc3cc4n(n3)CCNC4)CC2)n2ncnc2n1 | – | – | – | – | –
CSc1ccc(NC(=O)Nc2cccc(-c3ccc(N4CCOCC4)nn3)c2)cc1 | ? | 0.56µM | ? | 11µM | –
CCCS(=O)(=O)N1CCc2nc(N3CCc4ccccc4C3)[nH]c(=O)c2CC1 | – | – | ? | – | –
O=C(Cc1cccc(Cl)c1)N1CCC2(CC1)CCN(Cc1cccs1)c1ccccc1O2 | ? | – | 25µM | – | –
COC(=O)[C@@H]1Cc2c([nH]c3ccccc23)[C@H]2C[C@@H](NCc3cccnc3)C[C@@H](c3ccc(F)cc3)N21 | 20µM | – | 22.4µM | – | –
Cc1ccc(-c2ccc3nnc(CNC(=O)c4cc(F)ccc4Cl)n3n2)cc1 | ? | – | 32µM | – | –
Cc1nnc(-c2cc(-c3cnn(C)c3)ccn2)n1Cc1ccccc1 | 45µM | – | – | – | –
Cc1noc(C)c1Cc1ccc(C(=O)N2CCC(C)(c3noc(-c4cccnc4)n3)CC2)o1 | 32µM | – | ? | – | –
CC(C)CCN(C)C1CCOc2ccccc21 (stereo not drawn) | – | – | – | – | –
O=C(Cc1ccc2c(c1)OCO2)N[C@@H]1CCOC[C@H]1Oc1ccccn1 | – | – | – | – | –
CN1N=C(N)c2cn([C@@H]3O[C@H](COP(=O)(O)O)[C@@H](O)[C@@H]3O)c3ncnc1c23 | · | · | · | · | 14µM
O=C1c2cccnc2OC2(CCCC2)CN1CCOc1ccccc1 | – | · | ? | · | –
Cn1nccc1C(=O)N1CCC2(CC1)OC(=O)N(Cc1ccccc1)C2(C)c1cccnc1 (stereo not drawn) | 28.2µM | – | – | – | –
CSc1ccc(-c2cccc(CN3CCC(NC(=O)Nc4ccc(Cl)cc4)CC3)c2)cc1 | 12.6µM | · | 22.4µM | · | ·
SMILES | NIH3T3 tox | Luciferase inh | HEK293 tox | hNpr1 antagonist | GPT2 inhibitor
CC(C)(C)C1CCC2(CC1)NC(=O)N(CC(=O)Nc1ccc3c(c1)OCCO3)C2=O (stereo not drawn) | 28µM | ? | ? | – | –
CCOC(=O)C1=CN(CC(=O)Nc2ccc(OCC)cc2)S(=O)(=O)N=C1C | – | – | – | – | –
O=C(O)COc1ccc(-c2nccc3c2C(=O)N(Cc2cccc(C(F)(F)F)c2)CC(COc2ccc4cnccc4c2)O3)cc1 (stereo not drawn) | ? | – | – | – | –
O=C(c1ccc(F)cc1)N1CCCC(C(=O)N2CCC(c3nc4ncccc4[nH]3)C2)C1 (stereo not drawn) | – | · | – | · | –
CC(C)CNC(=O)N1CCCC(c2nc(CCOc3ccc(F)cc3)no2)C1 (stereo not drawn) | ? | – | 40µM | – | –
O=C1c2c(nc(COc3cccc(N4CCOCC4)c3)n2Cc2ccccc2)NCCN1CC1CC1 | ? | – | ? | – | –
NCC(=O)N1Cc2ccccc2CC2(CCN(CC3CCCC3)CC2)C1 | ? | · | ? | · | –
COc1ccc(-c2cc(C(=O)NC3CC3)c3c(C4CCNCC4)noc3n2)cc1 | ? | · | ? | · | –
CN1Cc2cccn2CC1CNC(=O)c1ccnn1C (stereo not drawn) | – | – | – | – | –
CC1(c2noc(-c3ccccn3)n2)CCN(C(=O)CCc2nc3ccc(Cl)cc3[nH]2)CC1 | ? | – | 50µM | – | –
COc1ccc(-c2ccc(C(=O)N3CCN(C(=O)c4ccccc4)CC3)cc2)nn1 | – | · | – | · | ·
O=C(COc1ccccc1)Nc1ccc([C@@H](O)[C@H]2COCC(=O)N2Cc2ccc(C(F)(F)F)cc2)cc1 | ? | – | 40µM | ? | –
CSc1ccc(-c2cccc(C(=O)NCCNC(=O)c3ccccc3F)c2)cc1 | – | · | ? | · | –
CCC(=O)N1CCC2(CCC(=O)N(CC3CC3)CC2)CC1 | – | – | – | – | –
CCc1cccc(OCC(=O)c2ccc3c(c2)N(CC(=O)N(C)Cc2ccccc2)C(=O)CO3)c1 | ? | – | ? | 12.6µM | –
O=C(NCCN1CCCC1)c1c(OCC2CC2)cc(=O)n2c1CCOCC2 | – | – | – | – | –
CC1(c2ccccc2)N(Cc2ccccc2)C(=O)OC12CCN(C(=O)Cc1ccc(O)cc1)CC2 (stereo not drawn) | 6.31µM | – | ? | – | –
Cc1ccc(C2Cn3cnc(C(=O)N4CCC(C(=O)NCc5ccccc5F)CC4)c3CO2)cc1 (stereo not drawn) | – | ? | – | – | –
O=C(NCC1Cn2cccc2CN1Cc1ccccc1)c1cncc(Br)c1 (stereo not drawn) | ? | – | 89µM | – | –
Cc1nn(-c2ccccc2)c2c1C(C(C)C)N(C1CN(C(=O)Cc3ccccc3)C1)C2=O (stereo not drawn) | ? | · | 50.1µM | · | ·
CCc1nc(-c2c3n(c(=O)n(Cc4ccc(C(=O)OC)o4)c2=O)CCCC3)no1 | – | – | – | – | –
COC(=O)c1ccc2nc(CO[C@H]3CN(Cc4ccc5ccccc5n4)C[C@H]3F)[nH]c2c1 | ? | ? | 100µM | – | –
O=C(NCc1cccnc1)[C@@H]1C[C@@H](c2ccc(F)cc2)N(CCOc2ccccc2)C1 | ? | – | ? | – | –
NC(=O)Cc1c[nH]c2ncc(-c3cccc(F)c3)cc12 | 89µM | – | – | – | –
O=C(NCc1cccc(Cl)c1)c1nc2cccnc2n(CCc2ccccc2)c1=O | ? | · | 35µM | · | –
C[C@@]1(C(=O)O)CCC[C@@]2(C)C3=CC[C@H]4C[C@@]3(CC[C@H]12)CC4(O)CO (stereo partly drawn) | · | · | · | · | –
